Inconclusive results are not listed. Calls of active or inactive are those of the source. Unless noted, calls come from the whole dose curve; as a rule, active = well fitted curve in the direction sought with a large enough effect; inconclusive = small, poorly fitted or top-dose-only effect, or another doubt; inactive = no such curve, though single readings can be large; an effect the other way counts as inactive or inconclusive.

Consider twelve compounds from PubChem BioAssay (NCATS).

In one experiment the target is Furin (Homo sapiens) (UniProt P09958). Description: Furin counterscreen qHTS for Zika virus inhibitors (AID 1347149).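 For activity change, negative = inhibition: purified recombinant full-length human furin enzyme at 5 nM; fluorescence gain from furin cutting a BOC-RVRR-AMC peptide substrate over 15 min; top concentration of the series differs between compounds; plate controls were no-inhibitor control for no effect and no-enzyme control for full effect.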 Note: nearly all actives have a fitted effect of over 70% in size. Note: potency is the fitted concentration of half-maximal effect. In a few lines:
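Fluorogenic cleavage of BOC-RVRR-AMC (2 microM final, Km ~15 µM) was monitored (ex 340, em 450 nm) at 37C after 15 min RT preincubation of 5 nM furin with compounds in HEPES pH 7.0 buffer with CaCl2 and Triton X-100. Percent inhibition was fitted to a 4-parameter Hill curve.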
In general terms: Counterscreens check selectivity or assay interference.

A short description of experiment [1]: Confirmatory screen GU Rhodamine qHTS for Zika virus inhibitors qHTS (AID 1347157).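 For activity change, negative = inhibition: plate controls were no-inhibitor wells for no effect and no-enzyme wells for full effect.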 Note: nearly all actives have a fitted effect of over 70% in size. Note: potency is the fitted concentration of half-maximal effect. In a few lines: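 Compounds, tested up to 114 microM, were incubated for 15 minutes with 25 nM unlinked NS2B-NS3 protease at pH 8.0. Cleavage of 1.5 microM Rhodamine110 substrate was then followed by fluorescence for 15 minutes.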
On the technique in general: qHTS replaces the single test concentration by a dilution series.

Experiment [2] is described as follows: ZIKV-mCherry secondary qHTS for Zika virus inhibitors (AID 1347158). Note: top concentration of the series differs between compounds. In a few lines:
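Vero cells (5,000/well) were given compound, then infected with ZIKV-mCherry at MOI 1 for 48–72 h at 37 °C. After PFA fixation and Hoechst staining, imaging gave percent mCherry-positive cells. The positivity threshold was RFU above 450, 3 SD over negative controls.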

The nature of experiment [3]: Confirmatory screen NINDS Rhodamine qHTS for Zika virus inhibitors (AID 1347161).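 For activity change, negative = inhibition: purified Zika NS2B-NS3 protease with linked NS2B cofactor domain and Rhodamine110 peptide substrate; plate controls were no-inhibitor control for no effect and no-enzyme control for full effect.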 Note: nearly all actives have a fitted effect of over 60% in size. Note: potency is the fitted concentration of half-maximal effect. In a few lines:
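qHTS dose-response: 25 nM linked protease, pH 8.0 Tris/Tween buffer, cpd titration, 15 min RT preinc, 1.5 microM Rhod110 peptide, 15 min reaction (~15% conversion), Ex480/Em540; 4-parameter Hill fit.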

For experiment [4], the system named is Zika virus NS2B-NS3 protease (linked). The experiment can be described thus: 384 well plate NINDS AMC confirmatory qHTS for Zika virus inhibitors (AID 1347163).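 For activity change, negative = inhibition: linked protease at 5 30 or 60 nM final depending on run; fluorescence of AMC released from Ac-VKTGKR-AMC peptide cleaved by the protease; top concentration of the series differs between compounds; 0% = no-inhibitor control and -100% = no-enzyme control.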 Note: nearly all actives have a fitted effect of over 50% in size. Note: potency is the fitted concentration of half-maximal effect. In a few lines: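 Linked NS2B-NS3 protease (final 5 nM, 30 nM or 60 nM) was preincubated with compounds (final up to 1 mM) for ~15 minutes. Ac-VKTGKR-AMC substrate (final 30 microM) then reacted for 25 minutes at room temperature in the dark. Fluorescence (ex 355/em 460 nm) was normalized to no-enzyme and no-inhibitor controls.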

Experiment [5] relates to Zika virus NS2B-NS3 protease (linked construct). Description: 384 well plate NINDS Rhodamine confirmatory qHTS for Zika virus inhibitors (AID 1347164).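 Note: fluorescence from protease cleavage of Ac-LKRR-rhodamine 110 substrate; potency is the fitted concentration of half-maximal effect; nearly all actives have a fitted effect of over 65% in size.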 A digest of the protocol: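 Enzyme (final 5/30/60 nM) + cpd (DMSO), ~15 min; add Ac-LKRR-Rd 10 microM final; 25 min RT, dark; FI ex 485/em 538; normalized to no-enzyme, no-inhibitor ctrls; aprotinin intraplate ctrl.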
Experiment [6] in a line: Tertiary RLuc qRT-PCR qHTS assay for Zika virus inhibitors (AID 1347169). Note: top concentration of the series differs between compounds; % is set by controls: 0 for no effect and ±100 for the full control effect; nearly all actives have a fitted effect of over 55% in size. A digest of the protocol:
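Vero, 1,000 cells/well, o/n 37 C; cpd pinned in DMSO; ZIKV-RLuc Cambodian, MOI 1-2, 48-72 h 37 C; live-cell RLuc substrate, lum read at 1-1.5 h.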

Experiment [7] has as its target Tyrosyl-DNA phosphodiesterase 1 (Homo sapiens) (UniProt Q9NUW8). The experiment can be described thus: Confirmation Assay for Inhibitors of Tyrosyl-DNA Phosphodiesterase (TDP1) (AID 489007). Note: potency is the fitted concentration of half-maximal effect; nearly all actives have a fitted effect of over 40% in size. To be noted: recombinant human TDP1 enzymatic activity, dose-response. A digest of the protocol: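 Recombinant human Tdp1 (1 nM final), expressed in E. coli, preincubated 15 min with compound. Then 15 nM 5'-biotin/3'-phosphotyrosine-FITC DNA substrate added for 5 min at room temperature. AlphaScreen beads (10 ug/ml) added for 10 min; cleavage gives signal loss.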

Experiment [8] addresses N-terminal Xaa-Pro-Lys N-methyltransferase 1 (Homo sapiens) (UniProt Q9BV86). Description: Confirmatory qHTS for Inhibitors of N-terminal methyltransferase 1 (NTMT1): MTaseGlo Assay (AID 1645874).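 Note: luminescence from SAH made as NTMT1 methylates SPKRIA peptide using SAM; 0% = DMSO control and -100% = no-enzyme control; nearly all actives have a fitted effect of over 65% in size.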 A digest of the protocol:
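Preincubation of NTMT1 (125 nM) plus SAM (100 uM) with test compounds lasted 15 min; methylation of 1 uM SPKRIA then proceeded 30 min in the dark at room temperature. Luciferase signal reported SAH produced.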

Experiment [9] has as its target Rap guanine nucleotide exchange factor 4 (Homo sapiens) (UniProt Q8WZA2). The experiment can be described thus: Confirmatory qHTS for agonist of cAMP-regulated guanine nucleotide exchange factor 4 (EPAC2) (AID 1645884).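 Note: nucleotide exchange releases bodipy-GDP from Rap1 and this lowers its fluorescence; % is set by controls: 0 for no effect and ±100 for the full control effect; nearly all actives have a fitted effect of over 65% in size.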
The target is the same in experiment [10]. Description: Confirmatory qHTS for antagonist of cAMP-regulated guanine nucleotide exchange factor 4 (EPAC2) (AID 1645885). Note: % is set by controls: 0 for no effect and ±100 for the full control effect; nearly all actives have a fitted effect of over 25% in size.
Experiment [11] concerns the target Rap guanine nucleotide exchange factor 3 (Homo sapiens) (UniProt O95398). The experiment can be described thus: Counterscreen qHTS for antagonist of cAMP-regulated guanine nucleotide exchange factor 3 (EPAC1) (AID 1645888).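 Note: fluorescence loss as bound BODIPY-GDP is released from Rap1B; % of control where 0% means no effect.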 A digest of the protocol:
(§1)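 Rap1B–BODIPY-GDP (250 nM) with 50 uM GDP; compounds pin-transferred to 9.74 nM–152 uM final (activator) or from 7.32 nM upwards (inhibitor). Fluorescence Ex/Em 480/540 nm read at 5 and 30 min, then after adding cAMP or buffer, at room temperature.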

The target is the same in experiment [12]. Description: Counterscreen qHTS for agonist of cAMP-regulated guanine nucleotide exchange factor 3 (EPAC1) (AID 1645889). Note: potency is the fitted concentration of half-maximal effect; nearly all actives have a fitted effect of over 40% in size. In a few lines:
as §1

Experiment [13] addresses Cytochrome P450 3A4 (Homo sapiens) (UniProt P08684). Description: qHTS Assay for Activators of Cytochrome P450 3A4 (AID 885). Note: nearly all actives have a fitted effect of over 65% in size. In a few lines: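 Steps: enzyme/substrate mix dispensed; compound added, 10 min RT; NADPH regeneration solution added, 60 min RT; luciferin detection buffer stops reaction; 20 min later luminescence measured.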
A short description of experiment [14]: Confirmation and Secondary Assay for Modulators of Hemoglobin Beta Chain Splicing at IVS2 654 locus (AID 910).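 Note: HeLa cells stably carrying EGFP split by mutant beta-globin IVS2-654 intron; % of control where 0% means no effect.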 A digest of the protocol: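 HeLa cells stably expressing EGFP interrupted by β-globin IVS2-654 intron, seeded overnight in Opti-MEM/2% FCS, then treated 2 days at 37 °C. Restored splicing read as total peak GFP intensity per well by laser scanning cytometry (488 nm excitation, 500–520 nm emission); 500 nM antisense PNA as control.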

Experiment [15] is described as follows: Confirmation and Secondary Assay for Modulators of Hemoglobin Beta Chain Splicing at IVS2 705 locus (AID 930).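 Note: HeLa cells stably expressing the EGFP-705 splicing reporter; GFP fluorescence per well restored by corrected splicing of the IVS2-705 intron in EGFP; % of control where 0% means no effect.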 In a few lines: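 Read-out: total peak GFP fluorescence per well (488 nm excitation, 500-520 nm emission) by laser-scanning cytometry. Cells: HeLa EGFP-705 splicing reporter, 2 days compound exposure in Optimem/2% FCS.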
Experiment [16] can be described thus: qHTS Assay for Lipid Storage Modulators (AID 1519; calls by dose curve; for activity change, negative = inhibition: % is set by controls: 0 for no effect and ±100 for the full control effect). To be noted: Drosophila S3 cells, BODIPY lipid droplet/cell ratio, laser cytometry, cells loaded with oleic acid. In a few lines: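 Cells seeded at 5,000 per well were treated with compounds over a concentration series and loaded with oleic acid (400 uM, as added). Lipid droplet fluorescence (488 nm excitation, 500-530 nm channel) was read by laser-scanning cytometry and normalized to 20 uM Triacsin C.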

Sequence of Furin (Homo sapiens) (P09958 whole entry, looked up): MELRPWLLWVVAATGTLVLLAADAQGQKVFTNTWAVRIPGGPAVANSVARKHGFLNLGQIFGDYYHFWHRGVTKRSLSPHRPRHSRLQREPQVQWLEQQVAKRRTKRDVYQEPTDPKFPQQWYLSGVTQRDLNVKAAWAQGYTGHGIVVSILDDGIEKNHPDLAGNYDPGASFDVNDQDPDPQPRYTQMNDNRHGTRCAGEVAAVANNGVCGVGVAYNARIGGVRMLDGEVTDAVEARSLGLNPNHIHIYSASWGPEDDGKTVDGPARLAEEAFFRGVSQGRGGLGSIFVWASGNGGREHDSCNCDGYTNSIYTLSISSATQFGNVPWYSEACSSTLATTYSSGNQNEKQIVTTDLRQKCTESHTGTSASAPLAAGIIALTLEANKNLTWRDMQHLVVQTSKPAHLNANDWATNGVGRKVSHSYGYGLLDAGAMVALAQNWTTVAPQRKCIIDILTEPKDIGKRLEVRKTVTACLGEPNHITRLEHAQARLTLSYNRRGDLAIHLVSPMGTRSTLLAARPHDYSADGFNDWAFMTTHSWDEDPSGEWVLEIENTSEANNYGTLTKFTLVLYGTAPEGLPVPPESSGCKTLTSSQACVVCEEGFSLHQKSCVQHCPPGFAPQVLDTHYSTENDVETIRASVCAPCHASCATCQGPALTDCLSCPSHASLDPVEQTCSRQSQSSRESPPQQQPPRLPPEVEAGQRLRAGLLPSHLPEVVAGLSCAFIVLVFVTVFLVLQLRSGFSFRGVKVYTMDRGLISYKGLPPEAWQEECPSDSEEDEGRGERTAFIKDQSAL
Sequence of Rap guanine nucleotide exchange factor 4 (Homo sapiens) (Q8WZA2 whole entry, looked up): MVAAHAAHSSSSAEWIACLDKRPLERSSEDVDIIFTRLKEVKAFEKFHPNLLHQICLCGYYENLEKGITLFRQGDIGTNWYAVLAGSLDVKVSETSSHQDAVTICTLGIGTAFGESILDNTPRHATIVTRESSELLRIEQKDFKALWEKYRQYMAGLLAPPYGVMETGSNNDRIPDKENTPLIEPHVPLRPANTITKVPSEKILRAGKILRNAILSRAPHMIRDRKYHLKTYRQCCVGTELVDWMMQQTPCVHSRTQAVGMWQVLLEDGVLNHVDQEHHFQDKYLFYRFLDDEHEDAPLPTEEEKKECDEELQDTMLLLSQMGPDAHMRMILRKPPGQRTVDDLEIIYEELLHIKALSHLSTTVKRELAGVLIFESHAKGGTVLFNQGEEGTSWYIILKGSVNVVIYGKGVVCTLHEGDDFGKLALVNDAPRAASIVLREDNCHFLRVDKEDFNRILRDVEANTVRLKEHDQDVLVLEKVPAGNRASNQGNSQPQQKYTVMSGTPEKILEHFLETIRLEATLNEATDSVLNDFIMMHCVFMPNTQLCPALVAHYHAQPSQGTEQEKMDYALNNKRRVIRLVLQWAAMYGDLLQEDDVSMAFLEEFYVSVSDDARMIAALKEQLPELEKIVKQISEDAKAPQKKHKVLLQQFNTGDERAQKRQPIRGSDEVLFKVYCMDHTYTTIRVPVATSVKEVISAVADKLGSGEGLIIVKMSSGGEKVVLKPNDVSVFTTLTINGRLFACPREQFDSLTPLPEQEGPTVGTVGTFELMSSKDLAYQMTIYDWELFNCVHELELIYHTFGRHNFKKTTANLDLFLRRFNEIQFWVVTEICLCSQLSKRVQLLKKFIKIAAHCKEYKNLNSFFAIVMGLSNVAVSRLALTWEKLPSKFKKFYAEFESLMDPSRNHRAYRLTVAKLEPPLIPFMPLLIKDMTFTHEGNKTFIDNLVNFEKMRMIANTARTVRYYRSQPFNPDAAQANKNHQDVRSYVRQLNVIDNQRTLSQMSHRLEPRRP
Sequence of Tyrosyl-DNA phosphodiesterase 1 (Homo sapiens) (Q9NUW8 whole entry, looked up): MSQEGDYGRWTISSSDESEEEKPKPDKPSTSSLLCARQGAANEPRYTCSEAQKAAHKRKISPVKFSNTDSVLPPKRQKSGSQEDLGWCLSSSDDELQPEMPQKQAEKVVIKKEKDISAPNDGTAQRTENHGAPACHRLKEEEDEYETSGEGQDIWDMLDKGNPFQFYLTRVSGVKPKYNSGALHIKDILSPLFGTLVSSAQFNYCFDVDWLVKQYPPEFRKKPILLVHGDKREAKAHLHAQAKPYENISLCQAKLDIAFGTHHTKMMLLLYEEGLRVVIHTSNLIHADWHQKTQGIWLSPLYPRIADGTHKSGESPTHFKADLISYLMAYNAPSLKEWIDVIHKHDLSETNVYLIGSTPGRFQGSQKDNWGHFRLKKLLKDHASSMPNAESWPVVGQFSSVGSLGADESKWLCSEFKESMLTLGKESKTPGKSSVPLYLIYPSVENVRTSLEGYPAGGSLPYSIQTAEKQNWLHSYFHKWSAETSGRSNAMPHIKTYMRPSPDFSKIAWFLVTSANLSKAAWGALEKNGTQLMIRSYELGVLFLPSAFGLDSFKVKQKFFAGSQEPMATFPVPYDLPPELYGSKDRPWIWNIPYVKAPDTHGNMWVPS
Sequence of Rap guanine nucleotide exchange factor 3 (Homo sapiens) (O95398 whole entry, looked up): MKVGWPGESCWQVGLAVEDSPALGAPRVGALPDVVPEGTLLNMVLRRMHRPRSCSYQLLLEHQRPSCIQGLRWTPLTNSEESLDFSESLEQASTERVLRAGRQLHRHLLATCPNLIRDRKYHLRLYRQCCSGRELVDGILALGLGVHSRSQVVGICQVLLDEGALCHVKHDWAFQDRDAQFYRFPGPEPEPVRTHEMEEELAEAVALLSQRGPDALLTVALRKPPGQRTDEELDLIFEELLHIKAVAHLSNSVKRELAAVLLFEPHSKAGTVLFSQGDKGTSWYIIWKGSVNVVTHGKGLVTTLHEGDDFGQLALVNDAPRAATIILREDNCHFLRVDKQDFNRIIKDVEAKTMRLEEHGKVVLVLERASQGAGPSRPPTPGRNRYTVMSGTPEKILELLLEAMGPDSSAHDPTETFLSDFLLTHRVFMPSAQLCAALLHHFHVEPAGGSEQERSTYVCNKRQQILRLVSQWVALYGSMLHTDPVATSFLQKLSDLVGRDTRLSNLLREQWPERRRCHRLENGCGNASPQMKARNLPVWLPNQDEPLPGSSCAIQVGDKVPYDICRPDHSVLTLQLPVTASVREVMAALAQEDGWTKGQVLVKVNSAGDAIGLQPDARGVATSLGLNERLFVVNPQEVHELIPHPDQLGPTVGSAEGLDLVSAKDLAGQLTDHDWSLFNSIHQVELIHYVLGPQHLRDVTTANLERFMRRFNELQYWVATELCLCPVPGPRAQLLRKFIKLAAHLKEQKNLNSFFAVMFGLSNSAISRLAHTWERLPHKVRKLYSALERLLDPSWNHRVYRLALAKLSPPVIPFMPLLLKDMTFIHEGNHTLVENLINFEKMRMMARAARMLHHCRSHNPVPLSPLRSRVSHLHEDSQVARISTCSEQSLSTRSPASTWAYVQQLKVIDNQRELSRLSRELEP
Sequence of N-terminal Xaa-Pro-Lys N-methyltransferase 1 (Homo sapiens) (Q9BV86 whole entry, looked up): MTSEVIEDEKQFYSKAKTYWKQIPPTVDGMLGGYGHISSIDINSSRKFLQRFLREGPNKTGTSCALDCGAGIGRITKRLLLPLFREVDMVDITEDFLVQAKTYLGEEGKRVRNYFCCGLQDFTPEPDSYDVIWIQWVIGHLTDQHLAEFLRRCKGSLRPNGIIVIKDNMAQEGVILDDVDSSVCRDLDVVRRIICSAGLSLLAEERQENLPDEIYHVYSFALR
Sequence of Cytochrome P450 3A4 (Homo sapiens) (P08684 whole entry, looked up): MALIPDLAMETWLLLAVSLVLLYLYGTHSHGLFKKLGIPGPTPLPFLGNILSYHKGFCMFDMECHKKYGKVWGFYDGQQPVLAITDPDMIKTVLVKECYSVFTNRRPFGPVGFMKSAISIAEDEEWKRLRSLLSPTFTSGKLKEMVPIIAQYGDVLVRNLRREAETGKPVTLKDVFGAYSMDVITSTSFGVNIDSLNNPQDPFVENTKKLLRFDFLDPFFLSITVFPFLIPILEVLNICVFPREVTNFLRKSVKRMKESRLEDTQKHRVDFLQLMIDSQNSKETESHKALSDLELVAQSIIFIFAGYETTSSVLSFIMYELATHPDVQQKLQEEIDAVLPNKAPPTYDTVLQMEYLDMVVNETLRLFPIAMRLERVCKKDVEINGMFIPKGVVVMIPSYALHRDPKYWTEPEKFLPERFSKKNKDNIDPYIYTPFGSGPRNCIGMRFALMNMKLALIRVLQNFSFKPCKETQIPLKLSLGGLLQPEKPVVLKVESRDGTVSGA

On to `O=C(O)c1cc(-c2ccc(C(F)(F)F)cc2)nc2n[nH]c(-c3ccccc3)c12`, for which the Potency in the experiment with Furin (Homo sapiens) is 52.7 µM (active); in experiment [1], 63.1 µM (active); in [3] it was 50.1 µM (active); in experiment [5] it was 141 µM (active). For the same compound, the Potency entry in experiment [2], in [4] and in experiment [6] was “inactive” throughout.
As for `N#C/C(=C\c1ccc(-c2ccc(Cl)c(C(=O)O)c2)o1)c1nc2ccccc2[nH]1`, the Potency in [7] is 112 µM (active); in experiment [1], 25.1 µM (active); in experiment [3], 22.4 µM (active); in experiment [4], 126 µM (active); in experiment [12] it was 79.4 µM (active). Besides, the Potency result (with Furin (Homo sapiens); in experiment [2]; in experiment [8]) was “inactive” each time. Further, the outcome in experiment [9] and in experiment [11] was inactive. The activity change, negative = inhibition in experiment [10] was -25.6% [at 12.7 µM] (inactive).
With `COc1ccc(S(=O)(=O)c2c(Nc3c(C)cccc3C)sc(C(=O)c3ccc4c(c3)OCO4)c2N)cc1`, the Potency in the experiment with Furin (Homo sapiens) is 23.5 µM (active). The Potency entry in experiment [1] and in experiment [3] was “inactive” in each case.
As to `COC(=O)C1=C(c2ccccc2)c2ccccc2S(=O)(=O)N1CC(=O)Nc1ccccc1C(F)(F)F`, the Potency entry (with Furin (Homo sapiens); in experiment [1]; in [3]) was “inactive” throughout.
Turning to `O=C(Nc1ccc(C(=O)OCc2cc(=O)n3c4c(sc3n2)CCCC4)cc1)c1cccc(F)c1`, the Potency with Furin (Homo sapiens) was 46.9 µM (active). Besides, the Potency result in experiment [1] and in experiment [3] was “inactive” each time.
Regarding `O=C(COc1ccccc1F)Nc1ccccc1C(=O)OCc1cc(=O)n2nc(C3CC3)sc2n1`, the Potency entry (with Furin (Homo sapiens); in experiment [1]; in experiment [3]) was “inactive” each time.
With `COC(=O)c1c(NC(=O)c2cc3nc(-c4ccc(Br)cc4)cc(C(F)(F)F)n3n2)sc2c1CCCC2`, the Potency entry (in the experiment with Furin (Homo sapiens); in [1]; in experiment [3]) was “inactive” throughout.
Turning to `CCOC(=O)c1ccc(NC(=O)c2ccc3c(c2)CCN3S(=O)(=O)c2ccc(Cl)cc2)cc1`, the Potency result (with Furin (Homo sapiens); in [1]; in experiment [3]) was “inactive” throughout.
Turning to `Cc1oc2c(cc(NS(=O)(=O)c3ccc(Br)cc3)c3ccccc32)c1C(=O)OCc1ccccc1`, the Potency result (in the experiment with Furin (Homo sapiens); in experiment [2]) was “inactive” throughout. The figures for the Potency in experiment [1], in experiment [3] and in experiment [5] were 31.6 µM (active), 39.8 µM (active) and 63.1 µM (active), respectively.
With `O=C(O)Cn1nnc(-c2ccc(OCc3cccc(C(F)(F)F)c3)cc2)n1`, the Potency entry (with Furin (Homo sapiens); in experiment [2]) was “inactive” in each case. For the same compound, the figures for the Potency in [1] and in experiment [5] were 25.1 µM (active) and 112 µM (active), respectively.
`O=c1c(-c2cc(O)c(O)c(O)c2)coc2cc(O)c(O)c(O)c12`: the Potency result (in experiment [13]; in the experiment with Furin (Homo sapiens); in [2]) was “inactive” each time. Further, the result in experiment [14] and in [15] was inactive. Besides, the activity change, negative = inhibition in experiment [16] (at 57.5 µM (top of the series)) is 15.6% (inactive). The max response in [16] (measured here: cell count channel max response) was 7.38%; in experiment [16] (measured here: lipid channel max response) it was 21.8%. In addition, the Potency in experiment [7] was 0.282 µM (active); in [1], 22.4 µM (active); in experiment [4], 316 µM (active); in experiment [5] it was 126 µM (active).
For `O=C(Nc1ccccc1C(=O)OCc1cc(=O)n2nc(C3CC3)sc2n1)c1ccc(Cl)cc1`, the Potency with Furin (Homo sapiens) is 41.8 µM (active). The Potency result in experiment [1] and in [3] was “inactive” throughout.
